Test results reported in PubChem BioAssay (Tox21).
Inconclusive results are not listed. Where a call stands in place of a potency, no number is given. Active and inactive are the calls of the source. Calls follow the shape of the full dose curve.
Potency is read from the fitted curve at half-maximal effect.

Assay: qHTS assay for small molecule disruptors of the mitochondrial membrane potential - cell viability (AID 720634); also: nearly all actives have a fitted effect of over 20% in size
Details: HepG2 viability, ATP luminescence (CellTiter-Glo), 1 h; series mostly up to 83.2 µM
How it was run: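 Luminescence from CellTiter-Glo (ATP content) gave viability in HepG2 cells, read in the same wells as the MMP dye assay after 1 hr compound exposure at 37 C.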
With `C[C@]12C=CC(=O)N[C@@H]1CC[C@@H]1[C@@H]2CC[C@]2(C)[C@@H](C(=O)Nc3cc(C(F)(F)F)ccc3C(F)(F)F)CC[C@@H]12` the Potency was “inactive”.
For `COc1ccc(C(=O)CCC(=O)O)c2ccccc12`, the Potency was “inactive”.
With `COc1ccc2cc([C@H](C)CO)ccc2c1` the Potency was “inactive”.
For `Cn1c(=O)c2c(ncn2CCOC(=O)C(C)(C)Oc2ccc(Cl)cc2)n(C)c1=O`, the Potency was “inactive”.
With `CCCCCC(O)/C=C/C=O` (configuration not stated) the Potency was “inactive”.
In the case of `CCC(C)[C@H]1O[C@]2(C=C[C@@H]1C)C[C@@H]1C[C@@H](C/C=C(\C)[C@@H](O[C@H]3C[C@H](OC)[C@@H](O[C@H]4C[C@H](OC)[C@H](NC(C)=O)[C@H](C)O4)[C@H](C)O3)[C@@H](C)/C=C/C=C3\CO[C@@H]4[C@H](O)C(C)=C[C@@H](C(=O)O1)[C@]34O)O2` (some centres not stated), the Potency is reported as “inactive”.
For `CC1(C)N=C(N)N=C(N)N1c1ccc(Cl)cc1`, the Potency was “inactive”.
In the case of `CN(C)C(=O)CCSC(SCCC(=O)O)c1cccc(/C=C/c2ccc3ccc(Cl)cc3n2)c1` (configuration not stated), the Potency is reported as 29.8 µM (active).
With `C[C@H](CCCC(C)(C)O)[C@H]1CC[C@H]2[C@@H]3CC=C4C[C@@H](O)CC[C@]4(C)[C@H]3CC[C@]12C` the Potency was “inactive”.
For `CNC(=O)c1c(I)c(C(=O)NCC(=O)Nc2c(I)c(C(=O)O)c(I)c(C(=O)NCCO)c2I)c(I)c(N(C)C(C)=O)c1I`, the Potency was “inactive”.
With `C=C1CC[C@@H]2[C@](C)(CO)[C@H](O)CC[C@@]2(C)[C@@H]1C/C=C1/C(=O)OC[C@H]1O` the Potency was “inactive”.
With `C[C@H](CSC(=O)c1ccccc1)C(=O)N1C[C@@H](Sc2ccccc2)C[C@H]1C(=O)O` the Potency was “inactive”.
